# Most compounds without a hit are left out; they make up all but 1.1% or so of the library.
# HTR5A inv ag: HTR5A inverse agonists in luminescence cell assay, primary screen, counter-screen for OPRM1-OPRD1 heterodimer inverse agonist project, full-deck HTS. HTR5A cell line, inverse agonism. inhibition, % at 9.3 µM. 0.083% of 340,000 active. AID 504634, 2011; in the data active = inhibition mostly above about 23%, no sharp cut-off; inactive = mostly below about 18%;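 also: 0% = cells with DMSO and 100% = no-cell wells with DMSO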
# HTR5A ag ctr: HTR5A agonists in luminescence cell assay, primary screen, counter-screen for OPRM1-OPRD1 heterodimer agonist project, full-deck HTS. 5-hydroxytryptamine receptor 5A (Homo sapiens), P47898. cell-based. activation, % at 9.3 µM. 0.61% of 340,000 active; in the data active = activation mostly above about 9.5%, no sharp cut-off; inactive = mostly below about 7.6%;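 also: 0% = cells with vehicle only and 100% = reference agonist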
# MOR-DOR inv ag: inverse agonists of MOR-DOR heterodimerization, primary screen, cell-based, luminescence. AID 504357, 2011. cell-based MOR-DOR heterodimer luminescence, inverse agonism. Mu-type opioid receptor (Homo sapiens) + Delta-type opioid receptor (Homo sapiens), …. 0.21% of 340,000 active. inhibition, % at 9.3 µM; in the data active = inhibition above about 22%, passing the limit was not always enough;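 also: 0% = cells with DMSO and 100% = wells without cells with DMSO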
# Target sequence (P35372 whole entry, looked up): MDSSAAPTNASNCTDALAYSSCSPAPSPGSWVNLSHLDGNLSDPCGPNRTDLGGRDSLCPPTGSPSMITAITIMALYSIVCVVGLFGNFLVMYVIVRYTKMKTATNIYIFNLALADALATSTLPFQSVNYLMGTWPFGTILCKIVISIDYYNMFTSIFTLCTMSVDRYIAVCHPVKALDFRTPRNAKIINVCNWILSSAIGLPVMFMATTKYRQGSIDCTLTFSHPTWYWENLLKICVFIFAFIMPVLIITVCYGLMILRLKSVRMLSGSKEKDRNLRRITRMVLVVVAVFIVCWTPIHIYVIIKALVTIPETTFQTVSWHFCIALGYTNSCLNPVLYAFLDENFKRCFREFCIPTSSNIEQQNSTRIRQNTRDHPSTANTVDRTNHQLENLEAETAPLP
# Target sequence (P41143 whole entry, looked up): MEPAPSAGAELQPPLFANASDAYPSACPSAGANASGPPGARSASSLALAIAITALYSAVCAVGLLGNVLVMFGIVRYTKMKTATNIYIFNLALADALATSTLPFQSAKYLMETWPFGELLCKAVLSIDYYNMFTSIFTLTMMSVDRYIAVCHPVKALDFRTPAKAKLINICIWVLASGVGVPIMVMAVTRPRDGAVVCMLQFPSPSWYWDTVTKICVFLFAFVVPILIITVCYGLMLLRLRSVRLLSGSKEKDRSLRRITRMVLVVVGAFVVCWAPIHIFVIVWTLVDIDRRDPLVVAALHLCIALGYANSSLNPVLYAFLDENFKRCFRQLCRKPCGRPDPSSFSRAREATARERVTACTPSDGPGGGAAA
# MOR-DOR ag: agonists of OPRM1-OPRD1 heterodimerization, primary screen, cell-based, luminescence; cells; activation, % at 9.3 µM; 0.3% of 340,000 active; AID 504326, 2011; in the data active = activation above about 18%;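 also: 0% = vehicle-treated cells and 100% = reference agonist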
# Starred values were filed as active, the others as inactive.
SMILES,HTR5A inv ag,HTR5A ag ctr,MOR-DOR inv ag,MOR-DOR ag
Fc1ccc(-[n+]2nc(Nc3ccccc3)sc2-c2c3ccccc3cc3ccccc23)cc1,-15,17*,-58,10
COc1cccc(C=NNC(=O)c2ccncc2)c1O,-30,8.5*,3,0
Clc1ccc(OCCCNCc2ccccc2)c2ccccc12,-39,10*,-30,7
CC[n+]1ccc(/C=C/c2ccc(N(C)C)cc2)c2ccccc21,34*,-14,27,-6
COC(=O)CNC(=O)Cn1c(=O)n(Cc2ccc(F)cc2)c(=O)c2sccc21,-42,11*,2,0
CCOc1[nH]n(-c2ccccc2)c(=O)c1C=Nc1ccccc1,7,13*,-3,0
O=c1c2cc(Cl)ccc2[nH]c(=S)n1Cc1cccs1,21,2,-11,2
O=C(Nc1cc(Cl)cc(Cl)c1)c1ccno1,9,-2,15,-3
O=C(CNS(=O)(=O)c1cccc(Br)c1)NCCCc1ccccc1,-2,-2,4,-1
O=C(CN1C(=O)NC2(CCCC2)C1=O)N1CCN(S(=O)(=O)c2ccccc2F)CC1,16,-7,18,-3
Cc1c(NC(=S)NC(=O)c2ccc(COc3ccccc3)cc2)cccc1C(=O)O,-6,4,14,-3
CCc1cc([N+](=O)[O-])cc(CC)c1N,1,1,11,-3
CCC(=O)N1CCc2cc(S(=O)(=O)N3CCCCCC3)ccc21,-9,13*,26,-5
O=C(O/N=C1/CCSc2ccccc21)c1ccc(F)cc1,-50,10*,-35,6
CC[C@]12c3[nH]c4cc(-c5ccco5)ccc4c3CCN1C(=O)[C@@H](CC(=O)NCc1ccco1)C[C@@H]2C(=O)N1CCN(C(=O)C2CC2)CC1,-15,4.4*,6,-1
COc1ccc(S(=O)(=O)Cc2ccc(C(=O)N3CC(C)CC(C)C3)o2)cc1 (stereo not drawn),-36,13*,0,0
CCCCCCCCCCCCCCCC[n+]1ccc(C(N)=O)cc1,-14,2,0,0
Cc1cccc(C)c1NC(=O)CN1N=NC2C(=O)N(c3cccc(Cl)c3)C(=O)C21 (stereo not drawn),-10,-1,16,-3
CCOC(=O)c1ccc(Nc2ncnc3c2cnn3C)cc1,-12,-4,2,0
CC1CCCCC1NC(=S)Nc1cccc(S(=O)(=O)N(C)C)c1 (stereo not drawn),19,11*,-7,1
COC(=O)C1=C(O)CSC1=Nc1cccc(C(F)(F)F)c1,-1,14*,13,-3
CCN1/C(=C/c2ccc3ccccc3[n+]2CC)C=Cc2ccccc21,43*,-12,32,-6
Cc1cc(S(=O)(=O)N2CCOCC2)ccc1OCC(=O)Nc1cccc(F)c1,18,-6,0,0
O=C(CNC1CCCCCC1)c1cccs1,-17,6,33*,-6
Cn1c(CN2CCCCC2)nc2cc(NC(=O)c3ccc(F)cc3)ccc21,-15,9.2*,2,0
SMILES,HTR5A inv ag,HTR5A ag ctr,MOR-DOR inv ag,MOR-DOR ag
Cc1onc(C(=O)N2CCN(C(c3ccccc3)c3ccccc3)CC2)c1[N+](=O)[O-],-33,13*,-81,16
Cc1ccc(-c2noc(CCCC(=O)N3CCOCC3)n2)cc1,-12,5,11,-2
O=C(COc1ccc2ccc(=O)oc2c1)NCCCN1CCCC1=O,-8,13*,3,-1
CCOC(=O)C1=C(CC)OC(N)=C(C#N)C1c1cccs1 (stereo not drawn),-36,11*,-20,4
CCNc1nc(NCC)nc(N(n2cnnc2)S(=O)(=O)c2ccc(C)cc2)n1,-3,0,6,-1
CSc1ccc(/C=C(/NC(=O)c2ccco2)C(=O)NCc2ccco2)cc1,17,-2,19,-6
CCN(CC)C(=O)[C@H]1C[C@H](CC(=O)NCCCN(C)C)C(=O)N2CCc3c([nH]c4cc(CCC(=O)N(C)C)ccc34)[C@]12C,-17,5.0*,14,-3
COc1ccc2c(C#CCCO)c(-c3ccc(S(C)(=O)=O)cc3)sc2c1,-45,13*,4,-1
O=C(NCc1ccco1)C1CCN(S(=O)(=O)Cc2ccccc2)CC1,-15,6,-6,1
Cc1cc(=O)oc2cc(OCC(=O)Nc3ccc(N4CCC(C)CC4)cc3)ccc12,-36,11*,-83,16
CCN(CC)CCN(C(=O)CCS(=O)(=O)c1ccccc1)c1nc2c(C)cc(C)cc2s1,-29,13*,-32,5
CCOc1c(Cl)cc(CNCC(O)c2ccccc2)cc1OC (stereo not drawn),0,0,-16,2
O=C(/C=N/O)Nc1ccc(F)cc1,8,6,5,-1
Cc1ccc2cc(NC(=O)c3ccccc3)ccc2n1,-34,9.4*,0,0
CC1CN(C(=O)CCS(=O)(=O)c2ccccc2)CC(C)O1 (stereo not drawn),1,14*,8,-2
COc1ccc(C2/C=C\CN(C(=O)Nc3ccccc3)CC(=O)N2Cc2ccc(F)cc2)cc1 (stereo not drawn),8,-1,7,-1
CCOc1ccc(-c2nnc(SCC(=O)Nc3cc(C)on3)o2)cc1,7,-3,-20,4
Cc1oc2c(c1C(=O)c1ccc(Cl)cc1)C(=O)C(=O)c1ccccc1-2,0,0,-17,3
O=C(CSc1n[nH]c(-c2cccs2)n1)N1CCN(S(=O)(=O)c2ccc3ccccc3c2)CC1,11,9.8*,-23,4
NC(=O)c1ccc(NC(=O)COC(=O)CCC2CCCCC2)cc1,11,-1,5,-1
CCOC(=O)c1c(C)oc2c1c(C(c1ccccc1)N1CCOCC1)c(O)c1ccccc12 (stereo not drawn),-5,2,-10,2
O=C(CSc1ccc2nnc(-c3cccs3)n2n1)N1CCOCC1,1,0,16,-3
CCOC(=O)c1cc(-c2ccccc2)n[nH]1,15,8,7,-1
O=C1OCCN1C(=O)[C@H]1[C@H](c2ccc(Cl)cc2)C(c2ccccc2)=NN1c1ccccc1,-20,5.5*,-16,3
CCOC(=O)c1cc(-c2ccccc2)n(CCC(=O)NC(C)CC)c1C (stereo not drawn),30,11*,5,-1
CC1=CC2C(C(O)CC3(C)C2CC(C)C32OCOC23COCO3)C2(C)C/C(=C\O)C(=O)C=C12 (stereo not drawn),-120,31*,-112,26*
COc1ccc(Cn2c(=S)[nH]c3cc(C(=O)NCc4cccnc4)ccc3c2=O)cc1,-38,13*,12,-2

# Screens (PubChem BioAssay)
